# Measurements published in the supplement of paper PMC7866885, “A novel bicyclic 2,4-diaminopyrimidine inhibitor of Streptococcus suis dihydrofolate reductase” (PeerJ, 2021).
# ± gives the standard deviation.
# Test system: Streptococcus suis HE06
# Test: percent growth relative to DMSO control; higher = less growth inhibition
# Conditions: 10 µM; incubation time 18 h
# Experimental: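 CLSI broth microdilution: 5x10^4 CFU of Streptococcus suis (strain P1/7 or HE06) incubated with 10 µM Pathogen Box compound in cation-adjusted Mueller Hinton broth, 37 °C, 5% CO2, 18 h. Growth read as OD600 and expressed as percent of the DMSO-treated control (100%); mean ± SD of three independent experiments.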
row,Structure (SMILES),percent growth [%]
1,CNc1nnc(Sc2cnn(-c3ccccc3)c(=O)c2Cl)s1,81.9 ± 1.8
2,Cc1nn2c(O)c3c(nc2c1-c1ccc(F)cc1)CCCC3,63.3 ± 22
3,COc1cccc(-n2nnnc2S(=O)(=O)Cc2ccccc2)c1,33.8 ± 19
4,Cc1ccc2[nH]c3c(NCCN(C)C)ncnc3c2c1,96.1 ± 12
5,N=C(N)Nc1ccc(-c2ccc(-c3ccc(NC(=N)N)cc3Cl)o2)c(Cl)c1,22.2 ± 37
6,O=C(Nc1ccc(F)c(-c2nc3cc(-c4ccccc4)cnc3[nH]2)c1)N1CCCC1,99.7 ± 36
7,N#Cc1nc(-c2ccccc2)oc1S(=O)(=O)c1ccc(Cl)cc1,96.9 ± 9.2
8,O=C(NCCN1CCCC1)c1cc(NCCN2CCOCC2)nc2ccc(Cl)cc12,95.2 ± 4.7
9,CCc1ccc(S(=O)(=O)Nc2cc(CN3CCN(CCC(C)C)CC3)ccc2C)cc1,95.7 ± 12
10,CC(C)(C(=O)Nc1ccc(F)cc1)n1cc(-c2ccccc2F)cn1,106 ± 22
11,c1ccc(-c2[nH]c3ccccc3c2C(c2ccccn2)N2CCCC2)cc1 (stereo not drawn),88.5 ± 4.3
12,CCOC(=O)c1noc(N)c1-c1ccccc1,107 ± 2.4
13,CN1CCC(c2cc(-c3ccncc3)c(-c3ccc(F)cc3)[nH]2)CC1,101 ± 13
14,Nc1ncnc2c1c(Cc1cccc3ccccc13)nn2CC1CCNCC1,105 ± 44
15,FC(F)(F)c1ccc(N(c2cccnc2)C2CCN(c3ccc(C(F)(F)F)cn3)CC2)cc1,67.9 ± 13
16,CC1CCCCN1C(=O)NCCc1coc(-c2ccc(F)cc2)n1 (stereo not drawn),79.5 ± 6.9
17,Cc1nc(-c2ccccn2)nc(NCCc2ccc(S(C)(=O)=O)cc2)c1Cl,131 ± 60
18,Cc1cc(C)n2nc(C(=O)Nc3cc(C(F)(F)F)ccc3N3CCOCC3)nc2n1,240 ± 280
19,Cc1cc(C)cc(COc2ccc3c(C)c(CCC(=O)O)c(=O)oc3c2C)c1,39.9 ± 40

row,Structure (SMILES),percent growth [%]
1,Nc1ncnc2c1ncn2C[C@@H](O)[C@@H](O)C(=O)O,75.9 ± 17
2,Cc1ccc(-c2nc(CN(Cc3ccccn3)C(C)C)cs2)o1,25.7 ± 44
3,OC[C@H]1O[C@@H](n2c3ccc(Cl)cc3c3c(-c4cc5ccccc5o4)ncnc32)C(O)[C@H]1O (stereo partly drawn),93 ± 20
4,N#Cc1nc(-c2ccccc2F)oc1NCCc1ccccc1,113 ± 30
5,COC(=O)c1c(NC(=O)c2cc3ccccc3oc2=O)sc2c1CCN(Cc1ccccc1)C2,84.2 ± 11
6,Cn1ncc2c(N3CCOCC3)nc(NCCc3c[nH]c4ccccc34)nc21,76.5 ± 10
7,Cc1cc(NC(=O)c2ccc(Oc3ccc(Cl)cc3O)o2)no1,108 ± 22
8,O=C(NC1CC1)c1ccc(N2CCC(Cc3ccccc3)CC2)nc1,91.7 ± 9.1
9,Cc1cc(C)nc(-n2nc(C)cc2Nc2ccccc2)n1,0.964 ± 1.7
10,CN1CCCC1CCO[C@](C)(c1ccccc1)c1ccc(Cl)cc1 (stereo partly drawn),86.3 ± 9.2
11,Cc1nc(-c2ccccn2)nc(N(C)CCc2ccccc2)c1Cl,9.53 ± 8.4
12,CC1=Nc2ccc(Cl)cc2C(c2ccccc2)N1CCNC(=O)CN(C)C (stereo not drawn),84.8 ± 4.2
13,Nc1cccnc1Nc1ccc(Cl)cc1,94.6 ± 4.4
14,O=C([C@@H](c1ccc(Cl)cc1)c1cccnc1)N1CCN(c2ccc(C(F)(F)F)cc2)CC1,89 ± 10
15,Cc1cc(Nc2ccc(C(F)(F)F)cc2)n2ccnc2n1,113 ± 12
16,Cc1cnc(N2CCN[C@@H](Cc3ccccc3)C2)nc1Oc1ccc(-n2ccnc2)cc1,98.9 ± 9.1
17,O=C(NCCc1c[nH]c2ccccc12)c1cc2ccccc2oc1=O,104 ± 6
18,O=C(NCc1ccco1)N1CCN(Cc2ccc(Cl)s2)CC1,97.2 ± 4.8
19,CC(C)c1ncc(-c2ccncc2)c([C@H]2CC[C@H](CNC(=O)c3cccnc3)CC2)n1,82.4 ± 8.9
